# The campaign covered roughly 290,000 compounds. About 2,300 (0.79%) were called active. For the sample, actives were picked, then their nearest neighbours and some compounds at random. A number with no mark means an inactive call. Rule as the data show it: active = inhibition above about 22%; inactive = the rest.
# Assay: cytotoxicity in IEC-6 intestinal epithelial cells, primary screen, cytotoxicity control for KLF5 inhibitor project, cell-based, luminescence (AID 1825);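 also: 0% = plate median of test compound wells and 100% = cytotoxic reference compound wells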
# Conditions: IEC-6 cytotoxicity, luminescence viability; at 5 µM; stronger effect = higher value
row,SMILES,inhibition
1,O=C(Nc1ccccc1Cl)/C(Cl)=C(\Cl)S(=O)c1ccccc1 (centres undefined),96.8% (active)
2,COC(=O)NC1(C(F)(F)F)NC(=O)N(C2CCCCC2)C1=O (centres undefined),1.9%
3,C/C(=N\NC(=O)CNc1cccc2ccccc12)c1ccc(Br)s1,0.2%
4,Cc1ccc(Oc2ccc3c(c2)C(=O)N(c2cccc4cccnc24)C3=O)cc1,25.8% (active)
5,CC(C)(C)c1cc2cccnc2n1Cc1cccc(F)c1,-9.9%
6,Cc1[nH]c(C)c(S(=O)(=O)N2CCN(c3cccc(C(F)(F)F)c3)CC2)c1C(=O)N1CCCC1,-1.3%
7,CC(C)c1cc(C(=O)N/N=C/C(Br)=C/c2ccccc2)n[nH]1,37.9% (active)
8,COc1cc2c(cc1OC)CN(C(=O)c1ccc(S(=O)(=O)N3CCCCCC3)cc1)CC2,0.2%
9,Cc1ccc(-c2cc(C(=O)NCC3CCCO3)c3ccccc3n2)o1 (centres undefined),-6%
10,CCn1c(C)nc2c1C(=O)c1ccccc1C2=O,22.2% (active)
11,CN(CCc1ccccn1)C1CCCN(S(=O)(=O)c2ccccc2Cl)C1 (centres undefined),5.5%
12,CN(C)CCCNC(=O)c1cc(C(=O)Cc2ccc(Cl)cc2)c[nH]1,2.2%
13,CN(NC(=O)c1ccccc1F)c1nc(C(F)(F)F)nc2ccccc12,83.3% (active)
14,COc1ccc(Nc2oc(-c3ccccc3Cl)nc2C#N)cc1,26.1% (active)
15,CCSc1ncc(Cl)c(C(=O)Nc2cc(C)ccc2C)n1,5.4%
16,COc1ccccc1-c1nnc(NC(=O)c2ccc3ncsc3c2)o1,22.8% (active)
17,CNC(=O)C1CCN(S(=O)(=O)c2c(C)noc2/C=C/c2cccc(C)c2)CC1,-7.8%
18,Cn1c(=O)oc2cc(S(=O)(=O)NCCC(=O)NCc3ccccc3Cl)ccc21,0.7%
19,O=C(NC1(C(F)(F)F)NC(=O)N(C2CCCCC2)C1=O)c1ccco1 (centres undefined),3.5%
20,O=C(Nc1cccc(NC(=O)c2ccccc2[N+](=O)[O-])c1)c1ccccc1Cl,8%
21,Cc1[nH]c2ccc(C(=O)N3CCN(C)CC3)cc2c1C,0.4%
22,Cc1ccc(Nc2c3c(nc4ccccc24)CCC3)cc1,7.5%
23,COC(=O)c1ccc(S(=O)(=O)N2CCc3ccccc3C2)cc1,1.8%
24,COc1ccc(C(=O)NC2CCCc3c2cnn3-c2cccc(C)c2C)c(OC)n1 (centres undefined),8.5%
25,S=C(Nc1ccc(Br)cc1)NC1CCN(Cc2ccccc2)CC1,11.3%

row,SMILES,inhibition
1,COc1ccccc1N1CCN(C(=O)c2cc(=O)c3cc(C)ccc3o2)CC1,17.9%
2,Cc1nc(Cl)c2oc3ccccc3c2n1,-5.3%
3,COc1cc(OC)c(OC)cc1/C=N/Nc1ncnc2c1[nH]c1ccc(C)cc12,-4.4%
4,COc1cccc(OC)c1C(=O)Nc1c(C(=O)N2CCN(c3ccccn3)CC2)oc2ccccc12,0%
5,O=C(N=C1SC2CS(=O)(=O)CC2N1c1cc(Cl)ccc1Cl)C1CC1 (centres undefined),-6.4%
6,CCOc1ccccc1NC(=O)Cc1cccs1,-0.9%
7,CCOc1ccc(S(=O)(=O)Nc2ccc(OC)nc2)cc1,6.1%
8,COc1ccccc1N1CCN(C(=O)c2cc(=O)c3cc(C)cc(C)c3o2)CC1,93.6% (active)
9,COc1ccc(CS(=O)/C(Cl)=C(/Cl)C(=O)Nc2ccc(OC)nc2)cc1 (centres undefined),102% (active)
10,COc1cc2c(cc1OC)C(c1ccncc1)CC(=O)N2 (centres undefined),1%
11,Nc1nonc1-n1nnc(C(=O)N/N=C\c2ccncc2)c1CN1CCCCC1,-0.8%
12,COc1ccc(Nc2ncc(C(=O)N3CCN(c4ccccc4OC)CC3)c3ccccc23)cc1,11.7%
13,Cc1ccc(SCCC(=O)OCC(=O)Nc2ncc(Cl)cc2Cl)cc1,-3.3%
14,CCCOc1ccccc1C1CC(=O)Nc2cc3c(cc21)OCO3 (centres undefined),77.5% (active)
15,COCCN1C(=O)N(c2ccc(Cl)cc2)C(=O)C1CC(=O)Nc1cc(OC)cc(OC)c1 (centres undefined),-2.6%
16,CCC(C)N1CC(=O)N2Cc3[nH]c4ccccc4c3C[C@H]2C1=O (some centres undefined),9.4%
17,Cc1cc(Nc2ccc(Cl)cc2)nc(N2CCOCC2)n1,11.5%
18,O=C(CN1C(=O)C2C3C=CC(C3)C2C1=O)NCCc1ccccc1Cl (centres undefined),-1.9%
19,Cc1ccc(NS(=O)(=O)c2ccc(C)c(NC(=O)COc3ccc4ccccc4c3)c2)c(C)c1,-2%
20,O=S(=O)(NCCc1ccc(Cl)cc1)c1cccs1,6.4%
21,COc1ccc(-n2nnnc2-c2nc3ccccc3s2)cc1,-9%
22,Cn1c(=O)cc(OCC(=O)N2CCN(c3ccccc3F)CC2)c2ccccc21,-5.1%
23,COc1ccc(-c2cn(-c3ccc(OC)cc3)c(=S)[nH]2)cc1,-3.2%
24,O=C(Cc1ccc(-c2ccccc2)cc1)NC(c1ccccc1)c1ccccc1,-1.8%

# From PubChem BioAssay AID1825 (The Scripps Research Institute Molecular Screening Center, 2009)
